# Laboratory results: paper PMC4552634, “A New Set of Chemical Starting Points with Plasmodium falciparum Transmission-Blocking Potential for Antimalarial Drug Discovery” (PLoS ONE, 2015)
# Read-outs that look alike come from different tables or passages of the source. In all, about 13,000 compounds went through this assay and about 3,200 (25%) showed an effect of 50% or more. Some of the results follow.
# System: P. falciparum stage V gametocytes
# Parameters: BacTiter-Glo ATP luminescence viability of purified stage V gametocytes in 384-well plates, per cent inhibition versus DMSO
# Conditions: 48 h, 5 µM, inhibitor
Structure (SMILES),% Inhibition,% Inhibition (% Inhibition)
Cc1noc(C)c1-c1cccc(CNCc2cccc(-c3ccc(-c4nc5cccc(C)c5[nH]4)s3)c2)c1.O=C(O)C(F)(F)F [TCMDC-133059],-9.203%,
CS(=O)(=O)CCNCc1ccc(-c2ccc3c(Nc4ccc(Cl)cc4F)ccnc3c2)o1 [TCMDC-138445],0.4033%,
NCCNc1ccnc2cc(Cl)ccc12 [TCMDC-125850],23.17%,
Cc1cc(NC(=O)c2ccsc2)ccc1OC1CCN(Cc2ccc(F)cc2)CC1 [TCMDC-133742],4.453%,
Nc1nc(N)c2c(ccc3c2ccn3CCCCO)n1 [TCMDC-137959],31.47%,
O=C(C=Cc1ccc(-c2ccccc2)cc1)NC1CCC(CN2CCC(c3c[nH]c4ccccc34)CC2)CC1 (stereo not drawn) [TCMDC-139951],,123.9%
Cc1cccc(NC(=O)Nc2ccc(I)c(OCCN(C)C)c2)c1C [TCMDC-139124],-5.088%,
Cc1noc(C)c1-c1ccc2c(Nc3ccccc3C(C)(C)C)c(C(=O)NCc3ccc(C(F)(F)F)cc3)cnc2c1.Cl [TCMDC-136348],-20.49%,
Cc1cc(N2CCNCC2)c2cc(NC(=O)Nc3ccc(Cl)c(Cl)c3)ccc2n1 [TCMDC-139533],55.92%,
COc1ccc(S(=O)(=O)N2CCC3(CC2)OCC(=O)NC3c2ccc(Cl)c(Cl)c2)cc1 (stereo not drawn) [TCMDC-133797],8.685%,
CCN(CC)S(=O)(=O)c1ccc(C(=O)Oc2ccccc2N(Cc2ccc(OC)cc2)C2=NS(=O)(=O)c3ccccc32)cc1 [TCMDC-125657],32.63%,
COc1ccc(-c2ccc(CNC(=O)c3ccc(Cl)cc3)c(F)c2)cc1CN1CCCN(C)CC1 [TCMDC-133369],-6.152%,
Cc1nc2ccc3ccc(CNc4ccc(C(=O)N[C@@H](CCC(=O)O)C(=O)O)c(F)c4)cc3c2c(=O)[nH]1 [TCMDC-138112],-4.938%,
COc1ccc(NC(=O)C2c3ccccc3C(=O)N(C3CCCC3)C2c2cccs2)cc1 (stereo not drawn) [TCMDC-125287],90.81%,
CCc1cccc(NC(=O)c2ccc(CN3CCCN(CC4CCCCC4)CC3)cc2)c1 [TCMDC-136399],-29.35%,
COc1ccc2ncc(F)c(NC(=O)C3CCC(NCc4cc5cc(F)cc(F)c5[nH]4)CC3)c2n1 (stereo not drawn) [TCMDC-136455],25.24%,
O=C1OC(c2ccccc2)(c2ccccc2)CN1C1CCN(Cc2ccc(O)c(Cl)c2)C1 (stereo not drawn) [TCMDC-136070],-44.93%,
N#Cc1ccc(-c2ccc(C(=O)Nc3ccc4c(c3)CCN(C3CCC3)CC4)nc2)cc1 [TCMDC-136032],15.17%,
CC(C)(CNC(=O)[C@H]1CCCN1)c1nc(-c2ccc(Cl)c(O)c2)c(-c2ccncc2)[nH]1 [TCMDC-141060],-63.79%,
O=C(/C=C/c1ccc(Cl)c(Cl)c1)N1CCC(CN2CCC(c3c[nH]c4ccc(NS(=O)(=O)c5cccs5)cc34)CC2)CC1 [TCMDC-139955],57.44%,
CCOC(=O)c1ccc(NC(=O)N[C@@H](Cc2ccccc2)C(=O)NC2CCN(Cc3ccc(OCCCN(C)C)cc3)C2)cc1 (stereo partly drawn) [TCMDC-140501],106.4%,
CC[C@H]1CN2CC[C@H]1C[C@H]2[C@H](OC(=O)c1ccccc1)c1cc(C#N)nc2ccc(OC)cc12 [TCMDC-138208],28.19%,

Structure (SMILES),% Inhibition,% Inhibition (% Inhibition)
C=CCn1c(SCc2c(C)noc2C)nc2scc(-c3cccs3)c2c1=O [TCMDC-125027],-8.905%,
OCCN1CCN(c2ccc(Nc3ccnc4cc5ccccc5cc34)cc2)CC1 [TCMDC-123915],73.35%,
O=C(c1ccc(Cl)cc1)N1CCCC(C(=O)N(Cc2nnc(-c3ccccc3Cl)o2)C2CC2)C1 (stereo not drawn) [TCMDC-125331],-2.423%,
O=C(/C=C/c1ccc(Cl)c(Cl)c1)NC1CCC(CN2CCC(c3c[nH]c4ccncc34)CC2)CC1 (stereo not drawn) [TCMDC-140109],103.5%,
COC(=O)c1cc(C(O)CNC(C)CCc2cccc(F)c2)ccc1O (stereo not drawn) [TCMDC-131242],17.15%,
CC(C)CCNC(=O)c1cnc2c(O)cccc2c1Nc1cccc(NC(=O)c2ccc(F)cc2)c1.O=C(O)C(F)(F)F [TCMDC-139606],111.5%,
O=[N+]([O-])c1cccc(NC(=S)N2CCCN(Cc3ccc(C(F)(F)F)cc3)CC2)c1 [TCMDC-141016],26.08%,
COc1ccc2nccc(N3CCCN(CCNCc4ccc5c(n4)NC(=O)CS5)CC3)c2n1 [TCMDC-134640],33.98%,
Nc1c(Cl)cc(C(O)CNCCCCCOCCc2ccc3occc3c2)cc1Cl (stereo not drawn) [TCMDC-132085],27.47%,
COc1ccc(CNC2Cc3ccccc3C2)cc1-c1ccc(S(=O)(=O)NCCN2CCCC2)s1 [TCMDC-132258],106.2%,
CCCCCCNc1cc(C)nc2ccc(OC)cc12.Cl [TCMDC-137623],-4.593%,
c1cc(Nc2nccc(-c3cnn4ncccc34)n2)cc(-c2cnco2)c1 [TCMDC-138684],-9.488%,
CC(C)(C)c1ccc(S(=O)(=O)Nc2ccccc2Cn2nc(N3CCNCC3)ccc2=O)cc1 [TCMDC-132579],45.07%,
COc1ccccc1-n1c(SCC(=O)c2ccc3c(c2)CC(=O)N3C)nnc1-c1cccs1 [TCMDC-124819],56.33%,
CCCCCC(C)C(C)c1cc(O)c2c(c1)OC(C)(C)CC2(O)c1ccccn1 (stereo not drawn) [TCMDC-131713],-6.865%,
O=C(Nc1ccc(C(=O)Nc2cccc(C3=NCCN3)c2)cc1)Nc1ccc(C2=NCCN2)cc1 [TCMDC-137196],-21.25%,
Cc1nc(N)nc(N)c1-c1cc(Cl)c(N)c(Cl)c1 [TCMDC-137386],-88.48%,
O=c1ccc2ccc(F)c3c2n1CC3CN1CCC(NCc2ccc(-c3cccc(Cl)c3)nc2)CC1 (stereo not drawn) [TCMDC-134409],-72.08%,
Clc1ccc2c(NN=Cc3cccnc3)ccnc2c1 [TCMDC-123968],-19.33%,
CC(Cc1ccc(NC(=O)c2ccc(CNCCc3ccccc3)cc2)cc1)NCCc1cccc(Cl)c1 (stereo not drawn) [TCMDC-139867],108.4%,
CC(C)c1cccc(OCC2CCN(c3ccc(C(=O)Nc4ccccc4)cn3)CC2)c1 [TCMDC-134261],7.313%,
CN1CCCN(Cc2ccc(-c3ccc(NC(=O)c4cccc(Cl)c4)cc3)cc2)CC1 [TCMDC-132591],42.97%,

Structure (SMILES),% Inhibition,% Inhibition (% Inhibition)
CN1C(=C2SC(=Nc3ccc4ncccc4c3)N(Cc3ccccc3)C2=O)Sc2ccc(Cl)cc21 [TCMDC-124118],3.008%,
CN1CCCC(COc2cc3c(cc2Br)CCN3C(=O)Nc2ccc(-c3ccncc3)c(Cl)c2)C1 (stereo not drawn) [TCMDC-139230],96.61%,
c1ccc(Oc2ccc(Nc3nncc4ccccc34)cc2)cc1 [TCMDC-137229],25.45%,
NC(Cc1cccc(I)c1)C(=O)NCC1CCCO1 (stereo not drawn) [TCMDC-141273],-21.09%,
CCCCNc1cc(NCCCC)c2c(n1)[nH]c1ccccc12 [TCMDC-131827],-13.41%,
O=C(NC1CCN(CCN2CCC(c3c[nH]c4ccccc34)CC2)CC1)c1ccc(-c2ccc(C(F)(F)F)cc2)cc1 [TCMDC-138845],66.39%,
O=C(C=Cc1ccc(-c2ccccc2)cc1)NC1CCC(CN2CCC(c3c[nH]c4ccccc34)CC2)CC1 (stereo not drawn) [TCMDC-139935],,108%
O=C(/C=C/c1ccccc1Cl)Nc1ccc(Br)c(OCCN2CCCCC2)c1 [TCMDC-140959],-53.57%,
CN1CCCCC1CCc1cc(C(=O)Nc2ccc(-c3ccc(O)cc3)cc2)ccc1O (stereo not drawn) [TCMDC-132103],-69.36%,
CN(C)c1ccc(CN2CCC(NC(=O)c3ccc(-c4cccc(Cl)c4)s3)CC2)cc1 [TCMDC-134329],-64.24%,
Cc1cccc2nc(-c3ccc(-c4ccc(CN5CCC(CO)CC5)cc4)s3)[nH]c12.O=C(O)C(F)(F)F [TCMDC-133128],-12.48%,
COC(=O)CCCCOc1cc(Cc2cnc(N)nc2N)cc(OC)c1OC [TCMDC-138041],1.908%,
CC(C)N1CCC(NCc2ccc(-c3ccc(Cl)cc3)cc2)CC1 [TCMDC-141359],35.52%,
CC(=O)c1cccc(NC(=O)NC2CCN(CCCCCNC(=O)/C=C/c3ccc(Cl)c(Cl)c3)CC2)c1 [TCMDC-135716],-43.54%,
Cc1cccc2nc(-c3cccc(-c4cccc(NC(=O)Cc5ccc[n+]([O-])c5)c4)c3)[nH]c12 [TCMDC-136992],24.81%,
CN(C)C(=S)N=Nc1c(O)[nH]c2ccc(OC(F)(F)F)cc12 [TCMDC-141099],-50.91%,
Nc1cccc(CNCc2cccc(-c3ccc(-c4nc5ccccc5[nH]4)cc3)c2)c1.O=C(O)C(F)(F)F [TCMDC-132940],-44.43%,
CCCC(C)Nc1nc(C)cc(NCCC(=O)Nc2ccc(OC)cc2)n1 (stereo not drawn) [TCMDC-134762],20.26%,
CN(C)CCOc1cc(NC(=O)Nc2ccc(Cl)cc2C(F)(F)F)ccc1I [TCMDC-139125],-26.77%,
O=C(NC1CCN(c2ccnc3cc(Cl)ccc23)C1)c1cccc(F)c1 (stereo not drawn) [TCMDC-133656],0.5042%,
O=C(Nc1cccc(CN2CCCN(Cc3ccc4c(c3)OCO4)CC2)c1)c1ccc2ccccc2c1 [TCMDC-141852],-18.83%,
O=C(NCCCN1CCCC1=O)c1cnc(N2CCC(Oc3ccccc3)CC2)c(Cl)c1 [TCMDC-134054],50.82%,
